# Values joined by “and” are separate entries in the source; they are usually repeats but may differ in a detail not shown here. Equal values may be shown once. Records with an inconclusive call do not appear. Active and inactive are the calls of the source. Cut-off read from the data, not from the text of the source, unless noted: active = inhibition above about 80%; inactive = the rest.
# Columns and labels:
# [1] = inhibitors of Cryptococcus chitosan production, flow cytometry, Cibacron Brilliant Red staining (AID 1347148; call rule not given here;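 note: compound exposure lasted three days at 37 degrees C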); details: Cryptococcus neoformans chitosan, stronger effect = lower value; at 10 µM unless noted
# [2] = protection against mutant huntingtin cytotoxicity, PC12 cells, LDH release (AID 1610); details: PC12 mutant huntingtin toxicity, final LDH at 4 uM, stronger effect = lower value
# [3] = LFS_MB_P medulloblastoma growth inhibition, cell-based, chromothripsis tumors, cisplatin or BGB combos (AID 1671449); details: LFS_MB_P medulloblastoma cells;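 note: cells exposed for 96 hours; 0% = vehicle DMSO and 100% = killing by high DMSO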
# [4] = HDN33 neuroblastoma growth inhibition, cell-based, chromothripsis tumors, cisplatin or BGB combos (AID 1671450); details: HDN33 neuroblastoma cells, stronger effect = higher value;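 note: cells exposed to compound for four days; 0% = vehicle DMSO and 100% = cell killing by high DMSO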
# [5] = LFS_MB_1R medulloblastoma cell growth inhibition, synergistic combos for chromothripsis tumors, cisplatin or BGB combos (AID 1671452); details: LFS_MB_1R medulloblastoma cells, stronger effect = higher value;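 note: cells exposed for 96 hours before readout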
# [6] = HTB85 osteosarcoma cell growth inhibition, synergistic combos for chromothripsis tumors, BGB or cisplatin IC20 combos (AID 1671453); details: HTB85 osteosarcoma cells, drug combinations, stronger effect = higher value;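 note: cells exposed for 96 hours before readout; 0% = vehicle DMSO and 100% = high DMSO killing control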
# [7] = CRL2098 osteosarcoma cell growth inhibition, synergistic combos for chromothripsis tumors, BGB or cisplatin IC20 combos (AID 1671454); details: CRL2098 osteosarcoma cells, drug combinations, stronger effect = higher value;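 note: cells exposed for 96 h before readout; 0% = vehicle DMSO and 100% = killing by high DMSO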
# [8] = HD-MB03 medulloblastoma cell growth inhibition, synergistic combos for chromothripsis tumors, BGB or cisplatin IC20 combos (AID 1671455; in the data active = inhibition above about 83%;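 note: 0% = vehicle DMSO and 100% = high DMSO as cytotoxic control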); details: HD-MB03 medulloblastoma cells, stronger effect = higher value
# [9] = UWB1.289 ovarian carcinoma cell growth inhibition, synergistic combos for chromothripsis tumors, BGB or cisplatin combos (AID 1671456); details: UWB1.289 ovarian carcinoma cells, stronger effect = higher value;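 note: cells exposed to compound for four days; 0% = vehicle DMSO and 100% = killing by high DMSO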
# [10] = LFS_MB_2R medulloblastoma cell growth inhibition, synergistic combos for chromothripsis tumors, cisplatin combos (AID 1671457); details: LFS_MB_2R medulloblastoma cells, stronger effect = higher value;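 note: cells exposed to compound for four days before readout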
# [11] = MDA-MB-436 breast carcinoma cell growth inhibition, synergistic combos for chromothripsis tumors, BGB or cisplatin combos (AID 1671458; call rule not given here;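 note: cells exposed for 96 hours; 0% = vehicle DMSO and 100% = killing by high DMSO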); details: MDA-MB-436 breast carcinoma growth inhibition, drug combinations, stronger effect = higher value
# [12] = UWB1.289_BRCA1 ovarian cancer growth, cell-based, BGB or cisplatin combinations (AID 1671459); details: UWB1.289 BRCA1 ovarian carcinoma, drug combinations, stronger effect = higher value
# [13] = human astrocyte viability loss, single and combined drugs, cytotoxicity control for chromothriptic childhood tumor combination screen, cell-based, BGB or cisplatin IC20 combos (AID 1671460); details: Human astrocytes, drug combinations, stronger effect = higher value;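 note: cells exposed to compounds for 96 hours before viability readout; 0% = vehicle and 100% = killing control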
# [14] = growth inhibition of BT084 medulloblastoma cells, cell-based, ICGC_MB145, cisplatin and BGB IC40 combos (AID 1671461); details: drug combinations, stronger effect = higher value;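 note: cells exposed to drugs for 96 hours; 0% = vehicle DMSO and 100% = high DMSO full killing control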
# [15] = growth inhibition of RCMB18 medulloblastoma cells, cell-based, cisplatin and BGB IC40 combos (AID 1671462); details: stronger effect = higher value;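 note: cells exposed to compound for four days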
# [16] = growth inhibition of CRL1545 osteosarcoma cells, cell-based, cisplatin and BGB IC20 combos (AID 1671464); details: stronger effect = higher value;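 note: cells exposed to compound for 96 hours before readout; 0% = vehicle DMSO and 100% = high DMSO killing control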
# [17] = modifiers of HSF1 nuclear foci, imaging, Selleck Cancer Library (AID 1347162; in the data active = plate-normalised HSF1 focus index below about 0.46); details: human cells, at 10 µM; SSMD: measured here: HSF1 foci SSMD mean; cell count: measured here: cell number; plate-normalised HSF1 focus index: stronger effect = lower value
# [18] = at 0.5 µM, stronger effect = higher value
# [19] = measured here: combination with BGB IC20, at 0.005 µM
# [20] = measured here: combination with BGB IC40, at 0.005 µM
# [21] = measured here: combination with BGB IC40, at 0.05 µM
# [22] = measured here: combination with cisplatin, at 0.5 µM, stronger effect = higher value
# [23] = measured here: combination with cisplatin, at 5 µM, stronger effect = higher value
# [24] = measured here: with BGB IC20 combination, at 0.5 µM
# [25] = measured here: with cisplatin IC20 combination, at 0.5 µM
# [26] = measured here: combination with cisplatin, at 0.5 µM
# [27] = measured here: combination with cisplatin, at 5 µM
# [28] = measured here: with BGB IC20, at 0.5 µM
# [29] = measured here: with BGB IC20, at 5 µM
# [30] = measured here: with cisplatin IC20, at 0.5 µM
# [31] = measured here: with cisplatin IC20, at 5 µM
# [32] = measured here: combination with BGB at IC20, at 0.5 µM
# [33] = measured here: combination with cisplatin at IC20, at 0.5 µM
# [34] = measured here: combo with BGB at IC20, at 0.5 µM
# [35] = measured here: combo with cisplatin at IC20, at 0.5 µM
# [36] = measured here: inhibition with BGB combination, at 0.05 µM
# [37] = measured here: inhibition with cisplatin combination, at 0.05 µM
# [38] = measured here: BGB combination, at 0.5 µM
# [39] = measured here: BGB combination, at 5 µM
# [40] = measured here: cisplatin combination, at 0.5 µM
# [41] = measured here: cisplatin combination, at 5 µM
# [42] = BGB combination, concentration series, at 5 µM
# [43] = cisplatin combination, concentration series, at 5 µM
# [44] = measured here: combo with BGB IC20, at 0.5 µM
# [45] = measured here: combo with cisplatin IC20, at 0.5 µM
# [46] = cisplatin combination, at 0.5 µM
# [47] = measured here: BGB IC40 combination 0.05 uM, at 0.05 µM
# [48] = measured here: BGB IC40 combination, at 0.05 µM
compound,measurement,setting,value
C[C@@H]1O[C@@H](O[C@H]2C[C@@H](O)[C@]3(CO)[C@H]4[C@H](O)C[C@]5(C)[C@@H](C6=CC(=O)OC6)CC[C@]5(O)[C@@H]4CC[C@]3(O)C2)[C@H](O)[C@H](O)[C@H]1O,fold fluorescence,[1],4.64 [at 85.5 µM] (inactive)
CC[n+]1c(-c2ccccc2)c2cc(N)ccc2c2ccc(N)cc21,normalised LDH release,[2],0.673
O=P1(NCCCl)OCCCN1CCCl (stereo unspecified),inhibition,[3]; [18],-12.1% (inactive) and -23.4% (inactive)
same,inhibition,[3]; [19],-22%
same,inhibition,[3]; [20],-15% and -23.6%
same,inhibition,[3]; [21],-22.5% and -36.7%
same,inhibition,[3]; [22],-34.3% and -30.8%
same,inhibition,[3]; [23],-44% and -49.9%
same,inhibition,"[4]; BGB combo, at 5 µM",-18.3% and -55.5%
same,inhibition,[4]; at 0.5 µM,2.74% (inactive) and -43.1% (inactive)
same,inhibition,"[4]; cisplatin combo, at 5 µM",-14.3% and -32.8%
same,inhibition,[4]; [24],36.5% and -51.2%
same,inhibition,[4]; [25],-4.58% and -35.3%
same,inhibition,"[4]; single agent, at 5 µM",-24.7% and -29.3%
same,inhibition,[5]; at 0.5 µM,-28.1% (inactive) and -35.8% (inactive)
same,inhibition,[5]; [21],3.69% and -53.3%
same,inhibition,[5]; [26],-0.682% and -78.4%
same,inhibition,[5]; [27],-35.6% and -67.8%
same,inhibition,[6]; at 0.5 µM,-11.8% (inactive) and -20.1% (inactive)
same,inhibition,[6]; [28],-26.1% and -41.8%
same,inhibition,[6]; [29],-16.8% and -29.8%
same,inhibition,[6]; [30],9.75% and -12.8%
same,inhibition,[6]; [31],1.05% and -46.6%
same,inhibition,"[6]; single agent, at 5 µM",-10.4% and -9.47%
same,inhibition,[7]; at 0.5 µM,-54.7% (inactive) and -66.2% (inactive)
same,inhibition,[7]; [32],-36.5% and -70.3%
same,inhibition,[7]; [33],-76.6% and -81.7%
same,inhibition,[8]; at 0.5 µM,-1.59% (inactive) and -13.1% (inactive)
same,inhibition,[8]; [34],-0.444% and -33.2%
same,inhibition,[8]; [35],-1.58% and -14.4%
same,inhibition,[9]; at 0.5 µM,-7.68% (inactive) and -24.2% (inactive)
same,inhibition,[9]; [36],-37.9% and -17.6%
same,inhibition,[9]; [37],-13.2% and -26.4%
same,inhibition,[10]; at 0.5 µM,-24.9% (inactive) and -21% (inactive)
same,inhibition,[10]; [26],-18.4% and -33%
same,inhibition,[10]; [27],-20.4% and -22.6%
same,inhibition,[11]; at 0.5 µM,-32.5% (inactive) and -17.3% (inactive)
same,inhibition,[11]; [38],-44.8% and -19%
same,inhibition,[11]; [39],-38% and -30.9%
same,inhibition,[11]; [40],-35.4% and -19.9%
same,inhibition,[11]; [41],-21.1% and -24.7%
same,inhibition,[12]; [42],-15.7% and -7.29%
same,inhibition,[12]; at 0.5 µM,-18.2% (inactive) and -23.7% (inactive)
same,inhibition,[12]; [43],-10.3% and -29.5%
same,inhibition,[13]; at 0.5 µM,-8.49% (inactive) and 1.06% (inactive)
same,inhibition,[13]; [44],-4.33% and 4.18%
same,inhibition,[13]; [45],-7.61% and -5.83%
same,inhibition,[14]; at 0.5 µM,-13.2% (inactive) and -8.24% (inactive)
same,inhibition,[14]; [46],-6.37% and -25.6%
same,inhibition,"[14]; cisplatin combination, at 5 µM",-50% and -9.28%
same,inhibition,[14]; [47],1.93% and -27.2%
same,inhibition,"[14]; single agent, at 5 µM",-32% and -16.6%
same,inhibition,[15]; at 0.5 µM,-14.3% (inactive) and -7.44% (inactive)
same,inhibition,"[15]; cisplatin combo, at 5 µM",-2.4% and -9.06%
same,inhibition,[15]; [48],-18.8% and -23%
same,inhibition,[15]; [26],-12.5% and 2.1%
same,inhibition,"[15]; single agent, at 5 µM",-33% and -28.9%
same,inhibition,[16]; at 0.5 µM,-45.1% (inactive) and -50.6% (inactive)
same,inhibition,[16]; [24],-3.77% and -48%
same,inhibition,[16]; [25],-65.8% and -54.4%
same,inhibition,"[16]; single agent, at 0.05 µM",-16.2% and -50%
same,inhibition,"[16]; single agent, at 5 µM",2.18% and -61%
Nc1ccncc1,fold fluorescence,[1],3.69 [at 531.3 µM] (inactive)
C=C1C[C@@H]2[C@H](CC[C@]3(C)C(=O)CC[C@@H]23)[C@@]2(C)C=CC(=O)C=C12,SSMD,[17],1.72
same,cell count,[17],6870
same,plate-normalised HSF1 focus index,[17],1.09 (inactive)
CC1(C)C(C=C(Cl)Cl)C1C(=O)OC(C#N)c1cccc(Oc2ccccc2)c1 (stereo unspecified),fold fluorescence,[1],4.81 [at 120.1 µM] (inactive)
N#Cc1nn(-c2c(Cl)cc(C(F)(F)F)cc2Cl)c(N)c1S(=O)C(F)(F)F (stereo unspecified),fold fluorescence,[1],4.35 [at 114.4 µM] (inactive)
Oc1cccc2cccnc12,normalised LDH release,[2],1
CCCCC/C=C\C/C=C\C/C=C\C/C=C\CCCC(=O)NCC(=O)O,fold fluorescence,[1],3.73 (inactive)
Cn1c(CCCC(=O)O)nc2cc(N(CCCl)CCCl)ccc21,inhibition,[3]; [18],-19.5% (inactive)
same,inhibition,[3]; [19],-18.2%
same,inhibition,[3]; [20],-30.6%
same,inhibition,[3]; [21],-11.9%
same,inhibition,[3]; [22],-29.9%
same,inhibition,[3]; [23],-14.2%
same,inhibition,"[4]; BGB combo, at 5 µM",-27.8%
same,inhibition,[4]; at 0.5 µM,-43.6% (inactive)
same,inhibition,"[4]; cisplatin combo, at 5 µM",-18.8%
same,inhibition,[4]; [24],-46.1%
same,inhibition,[4]; [25],-39.8%
same,inhibition,"[4]; single agent, at 5 µM",-57.4%
same,inhibition,[5]; at 0.5 µM,-36.7% (inactive)
same,inhibition,[5]; [21],-23.8%
same,inhibition,[5]; [26],-14.3%
same,inhibition,[5]; [27],-23.5%
same,inhibition,[6]; at 0.5 µM,-34.4% (inactive)
same,inhibition,[6]; [28],-54.6%
same,inhibition,[6]; [29],-12.9%
same,inhibition,[6]; [30],-48.5%
same,inhibition,[6]; [31],-38%
same,inhibition,"[6]; single agent, at 5 µM",-20%
same,inhibition,[7]; at 0.5 µM,-98.8% (inactive)
same,inhibition,[7]; [32],-103%
same,inhibition,[7]; [33],-129%
same,inhibition,[8]; at 0.5 µM,-13.4% (inactive)
same,inhibition,[8]; [34],-11.1%
same,inhibition,[8]; [35],-20.4%
same,inhibition,[9]; at 0.5 µM,-2.34% (inactive)
same,inhibition,[9]; [36],-13.2%
same,inhibition,[9]; [37],-10.4%
same,inhibition,[10]; at 0.5 µM,-14.6% (inactive)
same,inhibition,[10]; [26],-2.61%
same,inhibition,[10]; [27],-14.7%
same,inhibition,[11]; at 0.5 µM,-25.9% (inactive)
same,inhibition,[11]; [38],-33%
same,inhibition,[11]; [39],-23.4%
same,inhibition,[11]; [40],-31%
same,inhibition,[11]; [41],-8.45%
same,inhibition,[12]; [42],-2.78%
same,inhibition,[12]; at 0.5 µM,-6.91% (inactive)
same,inhibition,[12]; [43],-6.97%
same,inhibition,[13]; at 0.5 µM,-9.57% (inactive)
same,inhibition,[13]; [44],-2.95%
same,inhibition,[13]; [45],-20%
same,inhibition,[14]; at 0.5 µM,-12.4% (inactive)
same,inhibition,[14]; [46],-15.3%
same,inhibition,"[14]; cisplatin combination, at 5 µM",-29.8%
same,inhibition,[14]; [47],-6.48%
same,inhibition,"[14]; single agent, at 5 µM",-11.8%
same,inhibition,[15]; at 0.5 µM,-2.17% (inactive)
same,inhibition,"[15]; cisplatin combo, at 5 µM",-2.69%
same,inhibition,[15]; [48],14.5%
same,inhibition,[15]; [26],15.5%
same,inhibition,"[15]; single agent, at 5 µM",-39.8%
same,inhibition,[16]; at 0.5 µM,-50.3% (inactive)
same,inhibition,[16]; [24],-68.1%
same,inhibition,[16]; [25],-41.4%
same,inhibition,"[16]; single agent, at 0.05 µM",2.56%
same,inhibition,"[16]; single agent, at 5 µM",-15.4%
c1ccc(C2CC2)c(OCC2=NCCN2)c1,fold fluorescence,[1],4.38 [at 231.2 µM] (inactive)

# From PubChem BioAssay
